The values that follow come from PubChem BioAssay (Tox21).

The structures appear in SMILES notation. Where “and” joins values, the source holds several entries; their conditions need not be identical. Equal values may be shown once. Results filed as inconclusive are left out. Calls of active or inactive are those of the source. Unless noted, calls follow the shape of the dose curve; as a rule, active = well fitted curve in the direction sought with a large enough effect in the repeat runs; inconclusive = weak or mixed curves; inactive = no such curve, though single readings can be large; an effect the other way counts as inactive or inconclusive.

Assay [1] can be described thus: qHTS assay to identify small molecule antagonists of the estrogen receptor alpha (ER-alpha) signaling pathway using the BG1 cell line in the presence of 0.1 nM 17-beta-estradiol - cell viability counter screen (AID 1259241). Also: nearly all actives have a fitted effect of over 40% in size. Also: potency is read from the fitted curve at half-maximal effect. The method in brief:
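Cytotoxicity counter-screen: live-cell protease activity measured by fluorescence (30 min reagent step) in the same wells. Cells were VM7Luc4E2 with endogenous ER-alpha and ERE-driven luciferase, treated 22 hr at 37C alongside 0.1 nM 17beta-estradiol final.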
A general note: qHTS replaces the single test concentration by a dilution series.

Assay [2] is described as follows: qHTS assay to identify small molecule antagonists of the androgen receptor (AR) signaling pathway using the MDA cell line in the presence of 0.5 nM R1881 - cell viability counter screen (AID 1259242). Also: nearly all actives have a fitted effect of over 45% in size. Also: potency is read from the fitted curve at half-maximal effect. The method, boiled down: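 R1881 at 0.5 nM final stimulated MDA-kb2 cells during 16 hr compound treatment at 37C. Cytotoxicity read: CellTiter-Fluor fluorescence after 30 min.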

A short description of assay [3]: qHTS assay to identify small molecule phospholipidosis (PLD) inducers (AID 1259344; active = well fitted curve in the direction sought with a large enough effect; an effect the other way counts as inactive or inconclusive). The method in brief: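 HepG2 cells grown on collagen I take up LipidTOX Red while exposed to compound for 24 h; after fixation they are imaged at 20x and pit metrics are extracted.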
The nature of assay [4]: qHTS assay to identify small molecule HDAC inhibitors (AID 1259364).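 Also: wild-type HCT-116 cells with endogenous class I/II HDAC activity; top concentration of the series differs between compounds; nearly all actives have a fitted effect of over 45% in size.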 The method in brief:
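Relative class I and II HDAC activity is taken from the luminogenic signal in HCT-116 cells, with compound exposure 2 hr and reagent development 30 min at room temperature.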

The nature of assay [5]: qHTS assay to identify small molecule HDAC inhibitors - cell viability counter screen (AID 1259365). Also: series mostly up to about 92 µM; nearly all actives have a fitted effect of over 50% in size. The method, boiled down:
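CellTiter-Glo luminescence (30 min, room temperature) reported viability after a 2 h compound exposure at 37 C. Cells: wild-type HCT-116, 1,500 per well, seeded the night before.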

Assay [6] in a line: qHTS assay to identify small molecule agonists of the sonic hedgehog signaling (Shh) pathway (AID 1259368; calls by dose curve;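 also: NIH/3T3-derived 3T3Gli1-Luc cells carrying a stable Gli1-driven firefly luciferase reporter; series mostly up to about 92 µM; nearly all actives have a fitted effect of over 15% in size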). The method, boiled down:
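Mouse fibroblast (NIH/3T3) reporter cells with stably integrated Gli1-Luc were treated 24 hr with compound; firefly luciferase luminescence served as the read-out.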

Assay [7] is described as follows: qHTS assay to identify small molecule antagonists of the sonic hedgehog signaling (Shh) pathway (AID 1259369; calls by dose curve; also: nearly all actives have a fitted effect of over 45% in size; also: potency is read from the fitted curve at half-maximal effect). The method, boiled down: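 Conditioned medium drives Shh signalling in 3T3Gli1-Luc cells; compounds in DMSO co-applied, 24hr at 37 C, then luciferase luminescence.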
Assay [8] concerns the target Estrogen receptor beta (Homo sapiens) (UniProt Q92731). Kind of assay: qHTS assay to identify small molecule agonists of the estrogen receptor beta (ER-beta) signaling pathway (AID 1259377; active = well fitted activation curve with a large enough effect in the signal ratio in the repeat runs, not every such curve was filed as active; the % refers to the signal ratio). The method, boiled down:
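Ratiometric beta-lactamase FRET read-out came after 2 h substrate loading at room temperature. It followed 16 h compound treatment at 37C of GripTite HEK293T cells carrying a UAS-bla reporter, plated in 2% charcoal-stripped FBS medium.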

For assay [9] the target is unchanged. Kind of assay: qHTS assay to identify small molecule antagonists of the estrogen receptor beta (ER-beta) signaling pathway (AID 1259378; active = well fitted inhibition curve with a large enough effect in the signal ratio in the repeat runs, not every such curve was filed as active; the % refers to the signal ratio). The method in brief:
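ER-beta-UAS-bla HEK293T (GripTite) cells in 2% charcoal-stripped FBS medium were preincubated 6 hr at 37C, dosed with compound, then stimulated with 1 nM E2 (final) for 16 hr; beta-lactamase reporter read by B/G FRET fluorescence after 2 hr substrate loading.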

The nature of assay [10]: qHTS assay to identify small molecule agonists of the androgen receptor (AR) signaling pathway in the presence of an antagonist - cell viability counter screen (AID 1259379).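 Also: MDA-kb2 human breast cancer cells carrying an MMTV luciferase reporter; series mostly up to about 92 µM; nearly all actives have a fitted effect of over 25% in size.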 The method in brief: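 A CellTiter-Fluor read-out measured viability of MDA-kb2 reporter cells (MMTV promoter with AR and GR response elements). Treatment: nilutamide 3.0uM final with compounds at 15 concentrations, 16 hr, 37C, 0% CO2.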

The target in assay [11] is Estrogen receptor (Homo sapiens) (UniProt P03372). Kind of assay: qHTS assay to identify small molecule agonists of the estrogen receptor alpha (ER-alpha) signaling pathway in the presence of an antagonist (AID 1259383; calls by dose curve; also: top concentration of the series differs between compounds; nearly all actives have a fitted effect of over 15% in size). The method, boiled down: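 Using VM7Luc4E2 cells seeded 24hr before treatment, antagonist ICI-182,780 (10.0nM final) was added, followed by compounds at 15 concentrations. Plates incubated 22hr; ONE-Glo luminescence quantified reporter activity.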
Estrogen receptor (Homo sapiens), sequence (P03372 whole entry, looked up): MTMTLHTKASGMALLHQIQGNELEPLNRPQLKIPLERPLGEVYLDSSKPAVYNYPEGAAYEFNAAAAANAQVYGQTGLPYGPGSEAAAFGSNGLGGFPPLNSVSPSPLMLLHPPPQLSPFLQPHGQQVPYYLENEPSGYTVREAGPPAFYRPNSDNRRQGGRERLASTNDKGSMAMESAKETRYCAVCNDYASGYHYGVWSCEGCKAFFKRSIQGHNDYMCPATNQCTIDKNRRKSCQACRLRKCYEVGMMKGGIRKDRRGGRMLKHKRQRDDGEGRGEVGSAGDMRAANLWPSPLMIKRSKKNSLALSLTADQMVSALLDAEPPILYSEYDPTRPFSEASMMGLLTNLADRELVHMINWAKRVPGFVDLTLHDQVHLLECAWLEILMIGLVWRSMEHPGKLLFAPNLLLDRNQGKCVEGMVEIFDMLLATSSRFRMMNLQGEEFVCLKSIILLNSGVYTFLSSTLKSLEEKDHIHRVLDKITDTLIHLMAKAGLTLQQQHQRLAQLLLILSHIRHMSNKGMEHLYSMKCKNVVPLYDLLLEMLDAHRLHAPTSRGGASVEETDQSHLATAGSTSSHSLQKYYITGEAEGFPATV

Assay [12] is described as follows: qHTS assay to identify small molecule agonists or antagonists of the thyroid stimulating hormone receptor (TSHR) signaling pathway - wild type cell line counter screen (AID 1259384; calls by dose curve). The method, boiled down: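 Wild-type HEK293 cells were plated 18 h at 37 C/5% CO2, pin-dosed with compound plus Ro20-1724 medium, held 30 min at room temperature, then given cAMP-d2 and anti-cAMP-cryptate; fluorescence was read after 1 h. Fifteen concentrations, triplicate.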

The target of assay [13] is Thyrotropin receptor (Homo sapiens) (UniProt P16473). Kind of assay: qHTS assay to identify small molecule antagonists of the thyroid stimulating hormone receptor (TSHR) signaling pathway (AID 1259385; calls by dose curve; also: nearly all actives have a fitted effect of over 20% in size). The method, boiled down:
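TSHR-HEK293 cells were plated and held 18 h at 37C/5% CO2, then given compound plus Ro20-1724 and stimulated with TSH at 1.5 ng/mL final. After 30 min at room temperature, cAMP was detected with cAMP-d2/anti-cAMP-cryptate (1 h) by fluorescence.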

The nature of assay [14]: qHTS assay to identify small molecule agonists of the sonic hedgehog signaling (Shh) pathway - cell viability counter screen (AID 1259366). Also: nearly all actives have a fitted effect of over 50% in size. Also: potency is read from the fitted curve at half-maximal effect. The method in brief: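 Cytotoxicity counter screen: CellTiter-Fluor reagent added after 23 h compound exposure, then 1 h at 37C and fluorescence read. Cells were 3T3 Gli1-Luc, seeded 2,000 per well and dosed 4 h post-plating.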
The nature of assay [15]: qHTS assay to identify small molecule antagonists of the sonic hedgehog signaling (Shh) pathway - cell viability counter screen (AID 1259367). Also: nearly all actives have a fitted effect of over 55% in size. The method, boiled down: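 After a 4 hr settling period, 3T3 Gli1-Luc cells were treated with DMSO-dissolved chemicals and conditioned medium, kept 24 hr at 37C in 5% CO2, and assayed for viability by CellTiter-Fluor fluorescence following 1 hr reagent incubation.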

Assay [16] can be described thus: qHTS assay to identify small molecule antagonists of the estrogen receptor beta (ER-beta) signaling pathway - cell viability counter screen (AID 1259382). Also: series mostly up to about 92 µM; nearly all actives have a fitted effect of over 55% in size. The method in brief:
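Agonist-stimulated (1nM E2) ER-beta-UAS-bla HEK293T cells are incubated with library compounds for 16 hr at 37C. Cell viability is then assessed in the reporter-assay wells by adding CellTiter-Glo and reading luminescence after 30 min.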

The nature of assay [17]: qHTS assay to identify small molecule agonists of the estrogen receptor beta (ER-beta) signaling pathway - cell viability counter screen (AID 1259380). Also: nearly all actives have a fitted effect of over 30% in size. Also: potency is read from the fitted curve at half-maximal effect. The method in brief:
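Cells used were ER-beta-UAS-bla HEK293T in medium with 2% charcoal-stripped FBS. They were treated for 16 hr at 37C. Viability came from CellTiter-Glo luminescence.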

Estrogen receptor beta (Homo sapiens), sequence (Q92731 whole entry, looked up): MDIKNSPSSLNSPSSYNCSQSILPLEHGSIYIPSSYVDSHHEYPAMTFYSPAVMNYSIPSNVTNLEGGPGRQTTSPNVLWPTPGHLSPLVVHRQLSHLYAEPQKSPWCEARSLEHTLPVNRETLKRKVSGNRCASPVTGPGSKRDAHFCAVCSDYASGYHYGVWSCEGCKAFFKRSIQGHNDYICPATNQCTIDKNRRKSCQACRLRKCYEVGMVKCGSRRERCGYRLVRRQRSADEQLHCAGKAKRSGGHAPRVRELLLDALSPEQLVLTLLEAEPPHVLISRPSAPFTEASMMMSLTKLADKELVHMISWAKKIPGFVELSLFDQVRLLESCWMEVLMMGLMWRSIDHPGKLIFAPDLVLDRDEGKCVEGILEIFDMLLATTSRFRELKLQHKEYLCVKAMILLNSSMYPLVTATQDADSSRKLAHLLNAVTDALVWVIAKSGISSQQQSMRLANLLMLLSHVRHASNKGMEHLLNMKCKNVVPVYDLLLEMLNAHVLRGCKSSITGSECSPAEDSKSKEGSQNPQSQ
Thyrotropin receptor (Homo sapiens), sequence (P16473 whole entry, looked up): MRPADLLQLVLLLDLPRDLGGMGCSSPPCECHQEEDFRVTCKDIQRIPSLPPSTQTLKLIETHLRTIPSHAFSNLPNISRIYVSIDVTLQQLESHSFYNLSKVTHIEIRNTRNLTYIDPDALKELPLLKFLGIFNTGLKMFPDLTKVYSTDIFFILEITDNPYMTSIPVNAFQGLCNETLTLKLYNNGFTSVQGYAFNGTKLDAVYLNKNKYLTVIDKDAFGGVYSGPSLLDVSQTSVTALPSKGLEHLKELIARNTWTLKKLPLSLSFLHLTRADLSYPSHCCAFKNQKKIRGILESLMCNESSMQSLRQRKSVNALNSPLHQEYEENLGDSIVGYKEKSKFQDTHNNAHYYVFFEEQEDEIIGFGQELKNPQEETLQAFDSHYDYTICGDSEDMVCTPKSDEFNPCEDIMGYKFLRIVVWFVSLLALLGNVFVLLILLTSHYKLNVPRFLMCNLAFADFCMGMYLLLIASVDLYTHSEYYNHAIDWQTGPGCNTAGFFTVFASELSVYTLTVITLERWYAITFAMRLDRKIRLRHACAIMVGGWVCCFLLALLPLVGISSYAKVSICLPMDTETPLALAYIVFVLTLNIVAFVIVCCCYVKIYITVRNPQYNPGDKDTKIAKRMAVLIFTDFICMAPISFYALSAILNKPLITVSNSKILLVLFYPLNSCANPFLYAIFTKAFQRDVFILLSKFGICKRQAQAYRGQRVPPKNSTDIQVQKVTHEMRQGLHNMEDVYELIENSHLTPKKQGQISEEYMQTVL

With `CCCN(CCC)C(=O)Cc1c(-c2ccc(Cl)cc2)nc2ccc(Cl)cn12`, the Potency result in assay [1], in assay [2], in assay [4], in [5], in assay [6] and in assay [7] was “inactive” throughout. The Potency entry in assay [8], in assay [9], in [10], in assay [11] and in [13] was “inactive” in each case. Moreover, the result in assay [3] and in [12] was inactive.

For `Cc1nc(N(C)C)nc(OC(=O)N(C)C)c1C`, the Potency entry in [1], in assay [2], in assay [4], in [5], in assay [14] and in assay [15] was “inactive” in each case. For the same compound, the Potency entry in assay [6], in assay [7], in [8], in [9], in assay [16] and in assay [11] was “inactive” throughout. Besides, in [13], the Potency entry was “inactive”. In addition, the result in assay [12] was inactive.

With `O=C(O)C(Cl)(Cl)Br`, the Potency result in assay [1], in assay [2], in assay [4], in assay [5], in assay [14] and in assay [15] was “inactive” each time. Moreover, the Potency result in [6], in assay [7], in assay [8], in assay [10], in assay [17] and in assay [16] was “inactive” in each case. The Potency result in [13] is “inactive”. In addition, in [12], the result was inactive.

On to `OCCCl`, for which the Potency result in [1], in [2], in [4], in assay [5], in assay [14] and in assay [15] was “inactive” throughout. In addition, the Potency entry in assay [6], in assay [7], in assay [8], in assay [9], in [10] and in assay [17] was “inactive” each time. Moreover, the Potency entry in assay [16] was “inactive”.

On to `O=C1CC[C@@]2(O)[C@H]3Cc4ccc(O)c5c4[C@@]2(CCN3CC2CC2)[C@H]1O5`, for which the Potency entry in assay [1], in [2], in assay [4], in [5], in assay [14] and in assay [15] was “inactive” throughout. In addition, the Potency result in assay [6], in [7], in assay [8], in assay [10], in assay [17] and in assay [16] was “inactive” each time. For the same compound, in assay [13], the Potency entry was “inactive”. Moreover, the result in assay [3] and in [12] was inactive.

As to `CCCCC1C(=O)NC(=O)N(C2CCCCC2)C1=O` (configuration not stated), the Potency result in assay [1], in assay [2], in assay [4], in [5], in assay [14] and in assay [15] was “inactive” throughout. Besides, the Potency result in [6], in [7], in assay [8], in assay [9], in assay [10] and in assay [17] was “inactive” throughout. The Potency entry in assay [16] and in assay [11] was “inactive” in each case. Besides, in [3], the call was inactive.

For the compound `CC(C)(C)OOC(C)(C)CCC(C)(C)OOC(C)(C)C`, the Potency entry in assay [1], in assay [2], in assay [4], in assay [5], in assay [14] and in [15] was “inactive” throughout. For the same compound, the Potency entry in assay [6], in assay [7], in [8], in assay [9], in assay [10] and in assay [17] was “inactive” in each case. Further, the Potency entry in assay [13] is “inactive”. Further, in [12], the result was inactive.

As to `CC(Oc1cccc(Cl)c1)C(=O)O` (configuration not stated), the Potency entry in assay [1], in assay [2], in assay [5], in assay [14], in assay [15] and in [6] was “inactive” each time. Further, the Potency entry in [9], in assay [10], in assay [17], in assay [16] and in assay [13] was “inactive” each time. Also, the compound was classed as inactive in assay [12].

For the compound `CC(C)[C@@H](C(=O)O[C@@H](C#N)c1cccc(Oc2ccccc2)c1)c1ccc(Cl)cc1`, the Potency entry in [1], in [2], in assay [4], in [5], in assay [14] and in assay [15] was “inactive” each time. For the same compound, the Potency result in assay [6], in assay [8], in assay [17], in assay [16] and in assay [13] was “inactive” throughout. The call in assay [12] was inactive.

Consider `CN(C)c1ccc(N=O)cc1`, for which the Potency is 61.3 µM (active) in [1]; 48.7 µM (active) and 48.6 µM (active) in assay [2]; 21.8 µM (active) and 21.7 µM (active) in assay [14]; 15.4 µM (active) in assay [7]; 3.87 µM (active) and 15.4 µM (active) in assay [17]. Besides, the Potency result in assay [4], in assay [5], in [6], in assay [8] and in assay [11] was “inactive” in each case.
